Reference: PubChem BioAssay (Tox21)
Several values for one entry are separate records, joined by “and”; a condition that tells them apart may be missing. Equal entries are not always repeated. Results filed as inconclusive are left out. More than one record can exist for a structure, and the calls need not agree. Activity calls are given as the source filed them. Unless noted, calls come from the whole dose curve; as a rule, active = well fitted curve in the direction sought with a large enough effect in the repeat runs; inconclusive = weak or mixed curves; inactive = no such curve, though single readings can be large; an effect the other way counts as inactive or inconclusive.

How the values were obtained:
[1] = A CellTox Green Cytotoxicity Assay to monitor cytotoxicity in HepG2 cells - 0 hour (AID 1224882); note: nearly all actives have a fitted effect of over 35% in size
Outline: (§1)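 First, HepG2 cells (600/well) mixed with reagent were plated; second, after 5 h at 37 C they received compounds via pintool; third, fluorescence was measured at 0 h through 40 h at 8 h intervals.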

[2] = A CellTox Green Cytotoxicity Assay to monitor cytotoxicity in HepG2 cells - 32 hour (AID 1224883); note: nearly all actives have a fitted effect of over 50% in size; note: potency is the fitted concentration of half-maximal effect
Outline: as §1

[3] = A CellTox Green Cytotoxicity Assay to monitor cytotoxicity in HEK293 cells - 8 hour (AID 1224884); note: nearly all actives have a fitted effect of over 35% in size; note: potency is the fitted concentration of half-maximal effect
Outline: (§2)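 Dead-cell fluorescence measured kinetically: asymmetric cyanine dye, HEK293, 600 cells/well, 5 h settle, 23 nL cpd/DMSO, 37 C, reads 0–40 h every 8 h.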

[4] = qHTS RealTime-Glo MT Cell Viability Assay in HEK293 cells - 24 hour (AID 1224886); note: nearly all actives have a fitted effect of over 50% in size; note: potency is the fitted concentration of half-maximal effect
Outline: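 Cells + reagent dispensed (600 cells/well, HEK293) → 5 h at 37 C/5% CO2 → 23 nL compound in DMSO pinned → 40 h at 37 C → luminescence read at 0, 8, 16, 24, 32, 40 h.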

[5] = qHTS RealTime-Glo MT Cell Viability Assay in HEK293 cells - 8 hour (AID 1224887); note: nearly all actives have a fitted effect of over 50% in size; note: potency is the fitted concentration of half-maximal effect
Outline: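 600 HEK293 cells per well, dispensed already mixed with RealTime-Glo MT reagents. Compound dosing came 5 h later. The same wells were read for luminescence at 0, 8, 16, 24, 32 and 40 h of exposure at 37 C.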

[6] = A CellTox Green Cytotoxicity Assay to monitor cytotoxicity in HEK293 cells - 16 hour (AID 1224888); note: nearly all actives have a fitted effect of over 35% in size; note: potency is the fitted concentration of half-maximal effect
Outline: as §2

[7] = qHTS RealTime-Glo MT Cell Viability Assay in HepG2 cells - 0 hour (AID 1224889); note: nearly all actives have a fitted effect of over 50% in size; note: potency is the fitted concentration of half-maximal effect
Outline: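 Real-time, nonlytic viability: 600 HepG2 cells/well mixed with NanoLuc enzyme plus prosubstrate; 5 h settle, compound (DMSO) added by pintool; luminescence monitored over 40 h at 37 C.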

[8] = A CellTox Green Cytotoxicity Assay to monitor cytotoxicity in HepG2 cells - 8 hour (AID 1224890); note: nearly all actives have a fitted effect of over 45% in size; note: potency is the fitted concentration of half-maximal effect
Outline: as §1

[9] = qHTS assay to identify small molecule antagonists of the estrogen receptor alpha (ER-alpha) signaling pathway using the BG1 cell line in the presence of 0.1 nM 17-beta-estradiol - cell viability counter screen (AID 1259241); note: nearly all actives have a fitted effect of over 40% in size
Outline: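 Estradiol-stimulated (0.1 nM) VM7Luc4E2 cells exposed to compounds 22 hr; viability measured by fluorescence of cleaved CellTiter-Fluor substrate after 30 min.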

[10] = qHTS assay to identify small molecule antagonists of the androgen receptor (AR) signaling pathway using the MDA cell line in the presence of 0.5 nM R1881 - cell viability counter screen (AID 1259242); note: nearly all actives have a fitted effect of over 45% in size; note: potency is the fitted concentration of half-maximal effect
Outline: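 qHTS format. MDA-kb2 (MMTV-luc, AR/GR responsive) + cpd + 0.5 nM R1881 final, 16 hr 37C/0% CO2 → CellTiter-Fluor 30 min → fluorescence intensity.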

[11] = qHTS assay to identify small molecule HDAC inhibitors (AID 1259364); note: potency is the fitted concentration of half-maximal effect;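 note: wild-type HCT-116 cells with endogenous class I/II HDAC activity; nearly all actives have a fitted effect of over 45% in size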
Outline: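 Quantitative high-throughput format: overnight-seeded HCT-116 cells got compounds for 2 hr at 37C; HDAC-Glo I/II reagent added, 30 min RT, luminescence measured.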

[12] = qHTS assay to identify small molecule HDAC inhibitors - cell viability counter screen (AID 1259365)
Outline: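 After overnight seeding at 1,500 cells per well, wild-type HCT-116 cultures took up compounds in DMSO for 2hr at 37 C. Viable cell content came from luminescence with CellTiter-Glo.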

[13] = qHTS assay to identify small molecule agonists of the sonic hedgehog signaling (Shh) pathway - cell viability counter screen (AID 1259366); note: nearly all actives have a fitted effect of over 50% in size; note: potency is the fitted concentration of half-maximal effect
Outline: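 Same-well cytotoxicity read. Gli1-Luc reporter 3T3 cells; compounds 24hr, 37C/5% CO2; CellTiter-Fluor fluorescence.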

[14] = qHTS assay to identify small molecule antagonists of the sonic hedgehog signaling (Shh) pathway - cell viability counter screen (AID 1259367); note: nearly all actives have a fitted effect of over 55% in size; note: potency is the fitted concentration of half-maximal effect
Outline: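 Fluorescence read-out (CellTiter-Fluor, 1 hr at 37C) taken after 23 hr compound treatment of 3T3 Gli1-Luc cells stimulated with conditioned medium. Cells were seeded at 2,000 per well and pre-incubated 4 hr.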

[15] = qHTS assay to identify small molecule agonists of the sonic hedgehog signaling (Shh) pathway (AID 1259368; calls by dose curve;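 note: NIH/3T3-derived 3T3Gli1-Luc cells carrying a stable Gli1-driven firefly luciferase reporter; series mostly up to about 92 µM; nearly all actives have a fitted effect of over 15% in size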)
Outline: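 Quantitative high-throughput format using a Gli1-driven firefly luciferase reporter line derived from NIH/3T3 cells. After a 24 hr compound treatment at 37 C and 5% CO2, luminescence reported Gli1 response element activity.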

[16] = qHTS assay to identify small molecule antagonists of the sonic hedgehog signaling (Shh) pathway (AID 1259369; calls by dose curve; note: nearly all actives have a fitted effect of over 45% in size; note: potency is the fitted concentration of half-maximal effect)
Outline: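 Stable Gli1-Luc reporter NIH/3T3 clone; quantitative HTS in stimulated mode with conditioned medium. Luminescence measured after 24hr compound treatment at 37 C.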

[17] = molecular target: Estrogen receptor (Homo sapiens) (UniProt P03372); assay: qHTS assay to identify small molecule antagonists of the estrogen receptor alpha (ER-alpha) signaling pathway using the BG1 cell line in the presence of 0.1 nM 17-beta-estradiol (AID 1259244); note: nearly all actives have a fitted effect of over 50% in size; note: potency is the fitted concentration of half-maximal effect
Outline: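 Reporter is a stably transfected luciferase under four estrogen responsive elements in VM7Luc4E2 cells expressing native full-length ER-alpha; inhibition of 0.1 nM (final) 17beta-estradiol-driven signal over 22 h is read by luminescence.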

[18] = molecular target: Androgen receptor (Homo sapiens) (UniProt P10275); assay: qHTS assay to identify small molecule antagonists of the androgen receptor (AR) signaling pathway using the MDA cell line in the presence of 0.5 nM R1881 (AID 1259243); note: nearly all actives have a fitted effect of over 50% in size; note: potency is the fitted concentration of half-maximal effect
Outline: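 Antagonist mode quantitative HTS in MDA-kb2 MMTV-luciferase cells, agonist R1881 at 0.5 nM final, 16 hr exposure at 37C and 0% CO2, luminescent detection.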

[19] = qHTS assay to identify small molecule phospholipidosis (PLD) inducers (AID 1259344; active = well fitted curve in the direction sought with a large enough effect; an effect the other way counts as inactive or inconclusive)
Outline: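 Read-out is LipidTOX Red fluorescence (ex 595/em 615) imaged in HepG2 cells after 24 h compound exposure at 37 C, with Hoechst nuclear counterstain (ex 352/em 461) allowing per-cell normalisation.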

Measured: Potency

Androgen receptor (Homo sapiens), sequence (P10275 whole entry, looked up): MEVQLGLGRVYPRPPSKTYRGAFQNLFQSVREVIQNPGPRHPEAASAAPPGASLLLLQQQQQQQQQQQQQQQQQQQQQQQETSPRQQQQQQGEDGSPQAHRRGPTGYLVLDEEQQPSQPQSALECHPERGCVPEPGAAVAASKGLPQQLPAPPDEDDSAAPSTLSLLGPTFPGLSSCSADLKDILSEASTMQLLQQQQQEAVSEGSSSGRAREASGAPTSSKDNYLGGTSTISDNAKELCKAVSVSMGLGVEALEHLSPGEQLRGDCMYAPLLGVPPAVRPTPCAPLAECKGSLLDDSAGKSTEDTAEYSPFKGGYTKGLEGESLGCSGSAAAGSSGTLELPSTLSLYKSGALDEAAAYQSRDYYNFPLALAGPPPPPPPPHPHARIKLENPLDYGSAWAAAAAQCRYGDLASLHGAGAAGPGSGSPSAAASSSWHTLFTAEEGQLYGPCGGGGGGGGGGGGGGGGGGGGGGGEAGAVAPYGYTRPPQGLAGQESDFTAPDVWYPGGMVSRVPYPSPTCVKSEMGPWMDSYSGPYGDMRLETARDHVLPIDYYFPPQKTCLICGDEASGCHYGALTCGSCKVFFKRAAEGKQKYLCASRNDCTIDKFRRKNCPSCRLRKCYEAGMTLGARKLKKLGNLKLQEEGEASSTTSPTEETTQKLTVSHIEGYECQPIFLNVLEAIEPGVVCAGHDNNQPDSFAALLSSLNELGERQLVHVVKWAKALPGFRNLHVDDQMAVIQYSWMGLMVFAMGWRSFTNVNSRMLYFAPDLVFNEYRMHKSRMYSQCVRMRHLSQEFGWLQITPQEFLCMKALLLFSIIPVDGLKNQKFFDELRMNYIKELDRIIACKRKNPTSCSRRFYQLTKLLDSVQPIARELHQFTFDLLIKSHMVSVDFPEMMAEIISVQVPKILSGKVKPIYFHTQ
Estrogen receptor (Homo sapiens), sequence (P03372 whole entry, looked up): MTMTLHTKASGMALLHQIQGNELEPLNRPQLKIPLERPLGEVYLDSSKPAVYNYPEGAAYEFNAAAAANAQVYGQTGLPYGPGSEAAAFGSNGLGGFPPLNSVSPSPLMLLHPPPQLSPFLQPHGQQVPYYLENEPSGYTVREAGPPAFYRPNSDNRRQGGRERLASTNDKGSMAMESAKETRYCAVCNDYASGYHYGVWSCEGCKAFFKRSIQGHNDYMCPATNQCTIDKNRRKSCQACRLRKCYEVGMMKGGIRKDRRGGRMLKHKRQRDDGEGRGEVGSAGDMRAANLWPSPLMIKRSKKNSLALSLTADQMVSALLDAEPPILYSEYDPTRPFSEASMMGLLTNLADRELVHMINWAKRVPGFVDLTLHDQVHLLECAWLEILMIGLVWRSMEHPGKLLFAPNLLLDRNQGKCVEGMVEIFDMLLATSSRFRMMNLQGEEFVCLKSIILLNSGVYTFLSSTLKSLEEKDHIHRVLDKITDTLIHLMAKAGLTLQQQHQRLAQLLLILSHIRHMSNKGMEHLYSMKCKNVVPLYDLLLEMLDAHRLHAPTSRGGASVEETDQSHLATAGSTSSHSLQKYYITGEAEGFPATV

N#CNC#N
not listed: [17] | [18] | [19]
inactive: all other assays above

Cc1cc(C)cc(OP(=O)(Oc2cc(C)cc(C)c2)Oc2cc(C)cc(C)c2)c1
not listed: [16] | [18] | [19]
inactive: all other assays above

CC(C)C(=O)Cl
not listed: [17] | [19]
inactive: all other assays above

C[C@]12CC[C@H](O)C[C@H]1CC[C@@H]1[C@@H]2C[C@@H](O)[C@]2(C)[C@@H](C3=CC(=O)OC3)CC[C@]12O
active: [4] 0.616 µM
not listed: [5] | [17] | [19]
inactive: all other assays above

N#CCc1ccc(Cl)cc1
not listed: [18] | [19]
inactive: all other assays above

CCCCCCCCCCCCCCCC[N+](C)(C)C
active: [2] 21.1 µM and 19 µM | [3] 21.1 µM and 49 µM | [4] 9.42 µM and 21.9 µM and 9.52 µM | [6] 23.7 µM and 49 µM and 19 µM | [8] 54.9 µM and 21.3 µM | [10] 38.6 µM | [16] 3.72 µM and 969 nM and 298 nM
54.5 µM (active) and inactive: [13]
61.1 µM (active) and inactive: [14]
inactive: [1] | [7] | [9] | [19] | [11] | [12] | [15]

C=CC(=O)OCCCCOC(=O)C=C
inactive: [1] | [3] | [6] | [7] | [8] | [9] | [17] | [11] | [15]
active: [2] 43.6 µM | [4] 34.7 µM | [13] 61.1 µM

CC(C)CC(C)(c1ccc(O)cc1)c1ccc(O)cc1
active: [2] 43.8 µM | [4] 43.8 µM | [13] 54.6 µM | [14] 61.3 µM | [16] 27.4 µM
24.6 µM (active) and inactive: [3]
43.8 µM (active) and inactive: [5]
inactive and 49 µM (active): [8]
not listed: [6] | [17] | [18] | [19]
inactive: all other assays above

CN(C)CCc1c[nH]c2cccc(O)c12
active: [16] 53.9 µM
not listed: [9] | [13] | [14] | [17] | [18]
inactive: all other assays above

SCc1ccco1
active: [16] 61.1 µM
not listed: [18] | [19]
inactive: all other assays above

C[C@@H](Oc1ccc(Cl)cc1Cl)C(=O)O
not listed: [5] | [16] | [18] | [19]
inactive: all other assays above

ClC1=C(Cl)C2(Cl)C3C(Cl)C=CC3C1(Cl)C2(Cl)Cl (centres undefined)
active: [2] 54.9 µM | [3] 55.2 µM and 49 µM | [4] 43.8 µM and 49 µM | [5] 43.8 µM and 43.6 µM | [6] 55.2 µM and 49 µM
not listed: [8] | [16] | [18] | [19]
inactive: all other assays above

Clc1ccc(-c2ccccc2)cc1
not listed: [13] | [18] | [19]
inactive: all other assays above

N#CCCO
not listed: [5] | [14] | [19]
inactive: all other assays above

COc1cc(C=O)cc2c1[C@H](COC(N)=O)[C@]1(OC(C)=O)ON2C[C@H]2[C@@H]1N2C(C)=O
active: [2] 0.0977 µM | [4] 0.245 µM | [17] 0.154 µM | [13] 6.11 µM
not listed: [8] | [9] | [14] | [16] | [18] | [19]
inactive: all other assays above

O=c1oc2ccccc2c(O)c1Cc1c(O)c2ccccc2oc1=O
not listed: [7] | [17] | [18]
inactive: all other assays above

N#CCCSCCC#N
not listed: [5] | [8] | [19]
inactive: all other assays above

O=c1c(C2CC(c3ccc(-c4ccc(Br)cc4)cc3)Cc3ccccc32)c(O)sc2ccccc12 (centres undefined)
active: [7] 6.74 µM | [17] 13.3 µM
not listed: [14] | [16] | [18] | [19]
inactive: all other assays above

CCOCn1c(-c2ccc(Cl)cc2)c(C#N)c(Br)c1C(F)(F)F
active: [2] 12.3 µM | [4] 4.9 µM | [5] 19.5 µM | [10] 5.45 µM | [17] 1.93 µM
not listed: [9] | [14] | [16] | [18] | [19]
inactive: all other assays above

O=C(Nc1ccc2[nH]ccc2c1)c1cc2cc(F)ccc2n1Cc1cccc(F)c1
active: [13] 43.3 µM | [14] 68.6 µM | [16] 24.3 µM
not listed: [10] | [18] | [19]
inactive: all other assays above

CCCOCC(=Nc1ccc(Cl)cc1C(F)(F)F)n1ccnc1
inactive: [1] | [7] | [11] | [15]
active: [2] 43.6 µM | [3] 54.9 µM | [4] 43.6 µM | [5] 43.6 µM | [6] 54.9 µM | [16] 9.68 µM

[CH3][Hg][Cl]
active: [2] 12.3 µM | [4] 4.89 µM | [5] 6.9 µM | [8] 15.5 µM | [10] 21.6 µM | [18] 19.3 µM | [11] 27.2 µM | [13] 4.84 µM | [14] 68.4 µM
inactive: [1] | [3] | [7] | [9] | [17] | [15]

Oc1ccccc1Br
not listed: [18] | [19]
inactive: all other assays above

CCS(=O)(=O)c1cccnc1S(=O)(=O)NC(=O)Nc1nc(OC)cc(OC)n1
not listed: [5] | [16] | [17] | [18] | [19]
inactive: all other assays above

O=[N+]([O-])c1ccc(Oc2ccc(C(F)(F)F)cc2[N+](=O)[O-])cc1
active: [4] 15.5 µM | [5] 19.5 µM | [16] 61.1 µM
not listed: [8] | [18] | [19]
inactive: all other assays above

Nc1ccc(Cc2ccc(N)c(Cl)c2)cc1Cl
inactive: [1] | [2] | [3] | [6] | [10] | [11] | [12] | [15]
active: [4] 26.6 µM | [5] 29.9 µM | [17] 59.1 µM | [14] 52.7 µM | [16] 21 µM

Cc1ccc(OP(=O)(Oc2ccccc2)Oc2ccccc2)cc1
active: [16] 17.5 µM
not listed: [18] | [19]
inactive: all other assays above

OC(Cc1ccccc1Cl)(Cn1cncn1)C1(Cl)CC1 (centres undefined)
active: [4] 54.9 µM | [7] 24.5 µM | [16] 12.2 µM
not listed: [5] | [17] | [18] | [19]
inactive: all other assays above

CC(O)C#N (centres undefined)
not listed: [5] | [19]
inactive: all other assays above

CCOP(=S)(OCC)SCS(=O)(=O)C(C)(C)C
not listed: [7] | [13] | [14] | [16] | [17] | [18] | [19]
inactive: all other assays above
